Test results as given in PubChem BioAssay AID1851 (National Center for Advancing Translational Sciences (NCATS), 2009).
The campaign covered roughly 16,000 compounds. About 5,700 (36%) were called active. Another 24% or so got no clear call; they are omitted. The list shows a part of the results. Unmarked numbers belong to inactive results. Calls come from the whole dose curve; as a rule, active = well fitted curve in the direction sought with a large enough effect; inconclusive = small, poorly fitted or top-dose-only effect, or effect the other way; inactive = no such curve, though single readings can be large or run the other way.

Each compound was assayed against Cytochrome P450 1A2 (Homo sapiens) (UniProt P05177) (assay: Cytochrome panel assay with activity outcomes). Details: recombinant CYP, pro-luciferin dealkylation, luminescence, p450-cyp1a2; series mostly up to 57.1 µM; activity, negative = inhibition: at the top concentration.
Sequence of Cytochrome P450 1A2 (Homo sapiens) (P05177 whole entry, looked up): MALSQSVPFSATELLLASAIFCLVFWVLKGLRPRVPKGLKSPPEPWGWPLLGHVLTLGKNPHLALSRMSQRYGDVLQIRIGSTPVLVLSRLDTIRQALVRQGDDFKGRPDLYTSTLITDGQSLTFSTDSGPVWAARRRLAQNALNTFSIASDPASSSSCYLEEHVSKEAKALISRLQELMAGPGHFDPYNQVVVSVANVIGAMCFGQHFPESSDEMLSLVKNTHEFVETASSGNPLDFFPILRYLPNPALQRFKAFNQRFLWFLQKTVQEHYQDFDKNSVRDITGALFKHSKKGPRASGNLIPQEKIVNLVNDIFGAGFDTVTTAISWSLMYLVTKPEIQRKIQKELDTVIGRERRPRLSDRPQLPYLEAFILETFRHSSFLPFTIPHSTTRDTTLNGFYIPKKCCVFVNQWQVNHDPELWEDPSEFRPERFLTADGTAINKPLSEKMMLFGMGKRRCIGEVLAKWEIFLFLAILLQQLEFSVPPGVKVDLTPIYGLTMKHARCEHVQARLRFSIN
% is set by controls: 0 for no effect and ±100 for the full control effect.

Row | Compound | activity, negative = inhibition | AC50
1 | N[C@@H](C(=O)O)c1cc(O)ccc1Cl | – | 15.8 µM (active)
2 | Fc1ccccc1NC(=S)NCCc1ccccc1 | – | 5.62 µM (active)
3 | Cc1ccccc1NC1=C(C(=O)c2ccccc2)N(C)S(=O)(=O)c2ccccc21 | -7.47% | –
4 | Clc1ccccc1-c1nc(-c2ccccc2)n[nH]1 | – | 1 µM (active)
5 | Cc1ccc(Sc2c([N+](=O)[O-])ncn2C)cc1 | -2.64% | –
6 | COCCNc1cc(-c2ccccc2CN(C)C)ncn1 | -16.8% | –
7 | CNC(=O)C(=O)NCCc1ccc(Cl)cc1 | – | 7.08 µM (active)
8 | O=C(O)/C=C/C(=O)Nc1ccccc1-c1ccccc1 | -3.11% | –
9 | CC(C)C(NC(=O)OCc1ccccc1)C(=O)O (stereo not given) | -3.1% | –
10 | Cn1c(C[C@@H](O)c2nc3ccccc3n2C)nc2ccccc21 | -2.56% [at 2.29 µM] | –
11 | CCOc1ccc2nc(N3CCCCCC3)sc2c1 | – | 2.82 µM (active)
12 | COc1ccc(O[C@H]2C=C[C@@H](c3ccccc3)O[C@H]2CO/N=C\C[C@@H]2C=C[C@H](OC(C)=O)[C@H](COC(C)=O)O2)cc1 | 1.58% [at 11.4 µM] | –
13 | COc1cccc(NC(=O)Cc2c(C(=O)O)[nH]c3ccccc23)c1 | 6.45% | –
14 | Cc1ccc(C)c(Nc2nc3nonc3nc2N2CCOCC2)c1 | – | 5.01 µM (active)
15 | COc1ccc(S(=O)(=O)N2CCC(C(=O)NCC3CCCO3)CC2)cc1C (stereo not given) | 11.5% | –
16 | O=C(c1ccc(N2CCCCC2)c([N+](=O)[O-])c1)N(Cc1ccccc1)c1ccccn1 | – | 14.1 µM (active)
17 | CCO/C([O-])=N/c1c[n+](N2CCOCC2)no1 | -15.8% [at 25.6 µM] | –
18 | CCOc1ccc(NC(=O)C(=O)NCC2CCCN2CC)cc1 (stereo not given) | 22.4% | –
19 | COCCn1c(=O)cnc2cnc(Oc3cccc(Cl)c3)nc21 | – | 3.16 µM (active)
20 | CC(C)CNc1nc(N)[nH]c(=O)c1NC=O | -20.7% [at 11.4 µM] | –
21 | COc1ccc(C(Cl)=C(c2ccc(OC)cc2)c2ccc(OC)cc2)cc1 | -17.5% [at 25.6 µM] | –
22 | O=C1[C@H]2O[C@@H]2[C@@H](O)[C@H]2[C@H]1CCn1c(=O)n(Cc3cc4c(cc3Cl)OCO4)c(=O)n12 | -4.53% [at 11.4 µM] | –
23 | C=CCNS(=O)(=O)c1cccc2cc(C(=O)O)c(O)cc12 | – | 1.58 µM (active)
24 | Cc1ccc(NS(=O)(=O)c2ccccc2Cl)c2c1CC(C)(C)O2 | – | 1.26 µM (active)
25 | Cc1ccc(S(=O)(=O)c2nc(S(=O)(=O)c3ccc(C)cc3)c(NCc3ccco3)s2)cc1 | -0.958% | –
